The whole screen tested about 69,000 compounds, of which about 8,600 (12%) showed an effect of 50% or more. For the sample, strong results were picked, then their nearest neighbours and some compounds at random.
Tested on: Plasmodium berghei
Assay: Screen against P. berghei liver stage (PbLuc), transformed with Luciferase, at 10uM
Format: functional, HepG2
Conditions: tested at 10 uM

| Structure (SMILES) | INHIBITION [%] |
| --- | --- |
| CS(=O)(=O)N1CCOCC12CCN(c1nncs1)CC2 | 26.5 |
| Cc1nc(CSCCC(=O)NCC(=O)NC(C)C)cs1 | 29.4 |
| CC(C)=CCC1(C(=O)O)CCCN(c2ccnc(C)n2)C1 (stereo not given) | 47.4 |
| c1cncc(OCC2CC3(CCN(CC4CC4)CC3)CO2)c1 (stereo not given) | 13.7 |
| CC(C)N(Cc1cccnc1)C(=O)CNc1ccc(C#N)cc1 | -21 |
| CSc1ncc(C(=O)N2C[C@@H]3CC[C@H]2CN(c2ncccn2)C3)cn1 | 14 |
| COCc1nc(C(=O)N2CCCC(n3ccnc3)C2)cs1 (stereo not given) | 59 |
| CCNC(=O)[C@@H]1C[C@H](N)CN1C(=O)c1cccc(CCC(C)(C)O)c1 | 17.5 |
| NC(=O)C1CCCN(Cc2ccc(C(=O)Nc3cnns3)cc2)C1 (stereo not given) | 40.15 |
| c1cc(CN2CC[C@@H]3[C@@H](CO[C@H]3CN3CCOCC3)C2)cs1 | -20.1 |
| Cc1ccc(O)c(C(=O)N2C[C@@H](C(=O)O)[C@H](c3ccccc3)C2)c1 | 19.4 |
| COc1ccc(N2CCN(C(=O)Cn3nc(C)c(Cl)c3C)CC2)cc1 | 7.44 |
| O=C(c1cc(F)cc(Cl)c1)N1C[C@H]2CC[C@@H](C1)N(Cc1ccccc1)C2 | -31.3 |
| O=C(Nc1cc(C(F)(F)F)c[nH]c1=O)N1CCSCC1 | -43.6 |
| CN1CCC(N[C@@H]2CO[C@H](CNC(=O)c3cccs3)[C@H]2O)CC1 | 17.4 |
| Cc1nnc(CN2CCCC2c2c(C)nn(C)c2Cl)o1 (stereo not given) | 16.9 |
| COCC1(CNc2cc(C(C)C)nc(N)n2)CC1 | 41.2 |
| Fc1ccccc1CN1C[C@H](OCC2CCOCC2)[C@H]2OCCC[C@H]21 | -28.8 |
| CN(C)c1ccc(C(=O)NCc2csc(Br)c2)cn1 | 1.75 |
| Cc1ccc(CN2CCN(c3ncnc4[nH]cnc34)CC2CCO)cc1 (stereo not given) | 20 |
| O=C(NCc1ccc(F)cc1)NCC(O)(c1ccco1)C1CC1 (stereo not given) | 66.9 |
| OCCNc1cc(N2CCC(n3cc(C4CCCC4)nn3)CC2)ncn1 | 28 |
| Cc1cc(C(=O)N(C)Cc2cccs2)nc(N2CCOCC2)n1 | 19.3 |
| CC(C)c1nnc(CNC2CCCN(Cc3noc(C4CC4)n3)C2)o1 (stereo not given) | 19.5 |

| Structure (SMILES) | INHIBITION [%] |
| --- | --- |
| COc1cc2c(c(OC)c1OC)CCN(CCn1cncn1)CC2 | 52.6 |
| CN(C)CCN1C(=O)C2(CCN(CC3CC3)CC2)c2ccccc21 | 27.6 |
| Cc1cccc(CN2CCC3(CCCN(C(=O)NC4CC4)C3)C2=O)n1 (stereo not given) | 0 |
| Cc1nn(C)cc1CN1CCc2nc3sccc3c(=O)n2CC1 | 30.5 |
| COCCN(C(=O)c1cnccn1)c1nc2c(s1)CCc1c-2cnn1C | 11.1 |
| CCN(CC)c1ccc(C(=O)N2CCC(c3nc(C)no3)CC2)cn1 | 30.25 |
| O=C(Cn1nnn(-c2cccs2)c1=O)NCC1CCOC1 (stereo not given) | 13.7 |
| N#Cc1cnc(NCc2cccc(C(=O)N3CCCC3)c2)c(Cl)c1 | 57.5 |
| COc1ccc(F)c(F)c1CN1CCC2(CC1)[C@H](O)C[C@@H]2OCCN | 7.31 |
| CCc1nc(C)c(CN2CCOC(Cc3cccc4ccccc34)C2)[nH]1 (stereo not given) | 18.6 |
| CCOc1ncccc1NC(=O)NC1CCN(S(C)(=O)=O)CC1 | 44.8 |
| CN(C)CCN1C(=O)CC[C@@H]2[C@H]1CCN2Cc1cccc(C#N)c1 | 49.7 |
| CCC(NC(=O)C1CC1)c1ccccc1OCC(=O)N1CCCC1 (stereo not given) | 9.47 |
| Cc1ccc(Sc2nccn(C)c2=O)cc1 | -53.1 |
| CCN(C)C1COC2(CCN(C(=O)c3ccc(Cl)cc3)CC2)C1 (stereo not given) | 70.3 |
| Cc1nc(N2CCN(C)CC2)ncc1C(=O)N1CCCCCC1 | 51.7 |
| COc1ccc(N(c2ccc(C)cc2)c2ccc(C(=O)O)s2)cc1 | 27.8 |
| Cc1noc(C)c1CN1C[C@@H]2COC[C@@H](CC(=O)N3CCCO3)[C@@H]2C1 | -0.388 |
| COc1cc(N2CC[C@@H](O)[C@@H]2Cc2ccccc2)ncn1 | 92.8 |
| CC(C)n1cc(CN2CCCN(C(=O)C(C)n3cccn3)CC2)cn1 (stereo not given) | 38.5 |
| CNc1nc(CNC(=O)Nc2ccccc2C(F)(F)F)cs1 | 19.4 |
| COCC(=O)N1CC[C@@H]2CN(Cc3cccnc3)S(=O)(=O)[C@@H]2CC1 | 43 |
| CC(C)=CCCC(C)CN1CCC(n2cc(CO)nn2)CC1 (stereo not given) | -109 |
| CC(C)(Oc1ccc(C(N)=O)cc1)C(=O)N(CCC#N)C1CC1 | 23.3 |

| Structure (SMILES) | INHIBITION [%] |
| --- | --- |
| CC(C)n1nc2c(cc1=O)CN(Cc1nc3ccccc3o1)CC2 | 26.5 |
| O=C(O)C1CCCN(C(=O)CCn2ccc3c(Cl)cccc32)C1 (stereo not given) | 63.1 |
| Fc1cc(CNCc2ccc3c(c2)CCO3)ccc1N1CCOCC1 | 55.1 |
| O=C(CCc1cccc(C2CCNCC2)n1)N1CCCCC1 | -3.94 |
| NCc1ccnc(Oc2ccccc2)c1 | -18.5 |
| CC(=O)N1CCN(CCNS(=O)(=O)c2cc(F)cc(F)c2)CC1 | 26.4 |
| O=C(NCC1CCCO1)c1coc(Cn2cnc3ccccc32)n1 (stereo not given) | 69.1 |
| CCCOc1ccccc1CN[C@@H]1CCC[C@H]1Cc1cc(C)no1 | 54.5 |
| CN(Cc1ccco1)[C@@H]1CN(C(=O)c2ccnnc2)C[C@@H]2CCCO[C@@H]21 | 18.5 |
| CN(CCc1ccncc1)Cc1nccn1Cc1ccccc1 | 11.6 |
| CNCC(=O)N1CCCC1c1n[nH]cc1-c1ccccc1F (stereo not given) | -16 |
| CC(=O)c1c(F)cccc1NCC(O)c1ccc(F)c(F)c1 (stereo not given) | 15.7 |
| O=C1NCC2(CCN(C(=O)c3ccc4c(c3)CCCO4)CC2)O1 | 70.4 |
| O=c1cc(N2CCNCC2)cnn1Cc1noc(C2CCCC2)n1 | 78.6 |
| Cc1cnn(CC2CN(Cc3noc(C4CC4)n3)CCO2)c1 (stereo not given) | -12.2 |
| CN(CC1CCCCO1)c1ncnc2cc(F)ccc12 (stereo not given) | 4.68 |
| CN(C)C[C@]12COC[C@H]1CN(Cc1ccc3c(c1)OCO3)C2 | 28.5 |
| N[C@@H]1CCN(Cc2cccc(N3CCOCC3)c2)C[C@H]1O | 58.6 |
| CNC(=O)CN1CCOCC2(C1)CN(C(=O)CC(C)C)CCO2 (stereo not given) | -3.52 |
| NC(=O)c1cncc(N2CCN(Cc3cccc4nsnc34)CC2)n1 | -47.8 |
| COc1c(CNCc2cccc(CN(C)C)c2)c(C)nn1C | 35.3 |
| Cn1ncc(C2CC(=O)NCc3nc4ccccn4c32)c1C1CC1 (stereo not given) | 17.6 |
